# Reference: ChEMBL document CHEMBL3988442, “University of Dundee, Small-Polar-MMV Screening Library” (2021)
# In all, about 48,000 compounds went through this assay and about 13,000 (27%) showed an effect of 50% or more. This is one part of the list.
# System: Wolbachia pipientis
# Test: Anti-Wolbachia Cell-Based Screen
# Type: functional
# Set-up: scale not given: in the data most compounds retested in dose-response had high values
# Conditions: 5 µM
row,SMILES,Percent Effect
1,O=C(O)C(F)(F)F.O=C(c1ccc(F)cc1)N1CCC2(CC1)CC(N1CCOCC1)C2,98.46%
2,Cc1ccsc1C(=O)N1CCCc2c(c(=O)n(C)n2C)C1,9.7%
3,CCOC1CCC2(CCN(C(=O)c3c[nH]cn3)CC2)c2ccccc21 (stereo unspecified),107.8%
4,CCS(=O)(=O)N1CC[C@H]2O[C@@H](c3nnc(C)o3)CC[C@H]21,-3.387%
5,O=C1N(CC2CC2)C2(CCSCC2)NC12CCCC2,-1.128%
6,CN(C)CCn1ccc2cc(NC(=O)NCc3ncnn3C)ccc21,9.223%
7,CNS(=O)(=O)C1CCN(c2cc(C(C)C)nc(C(C)C)n2)C1 (stereo unspecified),80.93%
8,CCCc1cc(NCc2cc(C)on2)n2nccc2n1,18.67%
9,O=C(c1ccccn1)N1CCc2ncnc(-c3ccncc3)c2CC1,88.26%
10,O=C(CN1C(=O)CCC1=O)NCc1cc(C2CC2)n(C2CCCC2)n1,-8.442%
11,Cc1ncc(C(=O)NCCNc2ncccn2)s1,110.1%
12,CC(C)CNC(=O)c1ccc2c(=O)n(-c3ccccc3)cnc2c1,11.47%
13,CCn1nc(C(=O)N2CCCC2c2noc(C)n2)ccc1=O (stereo unspecified),2.469%
14,O=C(Nc1ccc(-c2csnn2)cc1)N1CCN2CCCCC2C1 (stereo unspecified),5.858%
15,Cc1cc(C)cc(OCCC(=O)NC2CC(=O)N(C)C2)c1 (stereo unspecified),-4.77%
16,CCc1nc(C)c(C(C)N(C)CCOC)s1 (stereo unspecified),-4.092%

row,SMILES,Percent Effect
1,CCOCc1nccc(-c2ccc(OCC)c(C(=O)O)c2)n1,-8.809%
2,CCn1c(C2CCCN(C(=O)C(C)(C)OC)C2)nn(CCN(C)C)c1=O (stereo unspecified),-8.02%
3,N#Cc1c(Cl)nsc1NCC1(c2ccccc2)CCC1,12.51%
4,CCC(=O)N1CCc2nc3cc(OC)c(OC)cc3c(=O)n2CC1,-9.574%
5,O=C(CCc1ncc(-c2ccc(F)cc2)o1)NCCN1CCOCC1,3.155%
6,O=C(COc1ccc(Cl)cc1)NCc1nncn1C1CC1,-10.37%
7,C1CCC(c2nnc3sc(C4CCOC4)nn23)C1 (stereo unspecified),100.6%
8,CC(C)Cc1cc(NC(=O)c2cc(Cl)c[nH]2)n(C)n1,97.83%
9,Cc1cc(CNC(=O)NCc2cccs2)ccc1S(C)(=O)=O,-12.59%
10,Cc1ccc(CN(Cc2ccccn2)C(=O)CCC2CCCN(C)C2)s1 (stereo unspecified),-9.083%
11,CCc1ccc(CNC(=O)c2ccc(N3CCOC3=O)cc2)s1,-4.456%
12,CC(CC#N)N(C)Cc1ccccc1F (stereo unspecified),11.31%
13,Cc1nn(CCC#N)c(C)c1CCC(=O)N(C)Cc1ccc(F)cc1F,10.09%
14,CNc1cc(CNC(=O)c2ccccn2)nc(-c2ccncc2)n1,-12.05%
15,COCC(=O)N1CCN(S(=O)(=O)c2ccccc2)[C@H]2CS(=O)(=O)C[C@H]21,117.3%
